Compound activity from PubChem.
Hits are enriched below; roughly 1.3% of the tested compounds scored in any of these assays.
USP1 inh – USP1/UAF1 (human) deubiquitinase inhibition; Potency, µM (doses to about 57.1 µM), inactives show top-dose activity change, negative = inhibition, most hits filed as inhibitors; recombinant USP1/UAF1, Ub-Rhodamine cleavage fluorescence; 390,000 compounds, 0.23% hits; AID 743255; O94782; further: on the % scale 0 is the no-effect control and ±100 the full control effect; nearly all actives have a fitted effect of over 60% in size
Target sequence (O94782 whole entry, looked up): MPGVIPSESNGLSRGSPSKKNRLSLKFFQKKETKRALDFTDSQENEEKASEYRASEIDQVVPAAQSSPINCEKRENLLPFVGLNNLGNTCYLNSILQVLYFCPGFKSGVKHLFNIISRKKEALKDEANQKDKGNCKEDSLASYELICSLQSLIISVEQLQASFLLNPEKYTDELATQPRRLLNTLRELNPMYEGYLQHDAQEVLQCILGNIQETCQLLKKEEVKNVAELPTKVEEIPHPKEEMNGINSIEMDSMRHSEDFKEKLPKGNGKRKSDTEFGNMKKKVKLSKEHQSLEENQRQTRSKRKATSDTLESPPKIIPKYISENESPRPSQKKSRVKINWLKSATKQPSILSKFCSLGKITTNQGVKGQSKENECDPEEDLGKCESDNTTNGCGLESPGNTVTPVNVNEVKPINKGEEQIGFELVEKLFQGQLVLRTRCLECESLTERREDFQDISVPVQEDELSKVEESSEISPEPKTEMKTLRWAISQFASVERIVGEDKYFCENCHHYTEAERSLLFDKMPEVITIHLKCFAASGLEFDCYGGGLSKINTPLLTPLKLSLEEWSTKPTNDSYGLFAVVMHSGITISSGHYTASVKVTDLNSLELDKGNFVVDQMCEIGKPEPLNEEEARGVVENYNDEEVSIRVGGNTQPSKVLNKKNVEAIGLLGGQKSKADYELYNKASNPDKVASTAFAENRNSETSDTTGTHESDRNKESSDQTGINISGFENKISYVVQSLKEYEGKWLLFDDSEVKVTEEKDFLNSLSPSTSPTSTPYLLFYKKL
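Step one: compound is pinned into 1nM USP1/UAF1 in HEPES pH 7.8 buffer with TCEP. Step two: 15 min room-temperature incubation. Step three: Ub-Rho (150nM final) starts cleavage, tracked by fluorescence over six one-minute reads.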
EPAC1 antag – EPAC1 (human) antagonism; O95398; EPAC1 GEF assay, Rap1b-BODIPY-GDP exchange fluorescence; Potency, µM (doses to about 115 µM), for inactives: at the highest dose activity change, negative = inhibition, actives largely listed as inhibitors; 360,000 compounds, 0.14% hits; AID 720709;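 further: plate controls were vehicle for no effect and positive control for full effect; nearly all actives have a fitted effect of over 50% in size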
EPAC2 antagonist – antagonists of human EPAC2; Q8WZA2; EPAC2 GEF exchange of Rap1B-BODIPY-GDP, fluorescence; Potency, µM (series often up to 114 µM), without a hit: at the top dose activity, negative = inhibition, actives largely listed as inhibitors; 360,000 compounds, 0.18% hits; AID 720708; further: on the % scale 0 is the no-effect control and ±100 the full control effect; nearly all actives have a fitted effect of over 45% in size
EPAC1 agonist – activates human EPAC1 exchange factor; O95398; EPAC1 agonist qHTS, biochemical assay; response scale: 100% = response to 6.5 mM cAMP; Potency, µM (series often up to 154 µM), inactives show at the top dose activation, actives largely listed as activators; 360,000 compounds, 0.073% hits; AID 720707; further: nearly all actives have a fitted effect of over 60% in size
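Read-out is the fluorescence drop as BODIPY-GDP leaves Rap1B (480 nm excitation, 540 nm emission), recorded every 5 minutes over 30 minutes. Reactions held 100 nM EPAC1, 250 nM Rap1B–BODIPY-GDP and 50 uM GDP, with 6.5 mM cAMP setting full activation.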
ALOX12 inh – inhibitors of human 12S-lipoxygenase ALOX12. Potency, µM (highest dose often 108 µM), inactives show top-dose activity change, negative = inhibition, usual class: inhibitors. 580,000 compounds, 1.1% hits. purified 12hLO, xylenol orange hydroperoxide absorbance; further: on the % scale 0 is the no-effect control and ±100 the full control effect
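Purified human 12hLO at 150 nM in 25 mM Hepes, 0.01% Triton X-100, pH 7.0, preincubated 15 min at room temperature with compound. Reaction started with 40 uM arachidonic acid, 30 min at room temperature. Hydroperoxide measured by Fe-xylenol orange, 573/405 nm absorbance ratio.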
EPAC2 ag – EPAC2 (human) agonism; Q8WZA2; EPAC2 activation, biochemical qHTS; response scale: 100% = 6.5 mM cAMP response; Potency, µM (highest dose often 154 µM), without a hit: at the highest dose activation, hits mostly activators; 360,000 compounds, 0.079% hits; AID 720711; further: nearly all actives have a fitted effect of over 50% in size
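Each well held 100 nM EPAC2, 250 nM RAP1B-BODIPY-GDP and 50 uM GDP. Fluorescence, read at 5-min intervals to 30 min, was referenced to a 6.5 mM cAMP positive control.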
Active calls of the source: *; i = inactive; u = inconclusive; x = no result shown; [ ] = dose if it differs, or a comment. The call rests on the fitted dose curve; in most records, active means well fitted curve in the direction sought with a large enough effect; inconclusive means small, poorly fitted or top-dose-only effect, or another doubt; inactive means no such curve, though single readings can be large; an effect the other way counts as inactive or inconclusive. Potency means the concentration at half of the fitted maximal effect.

SMILES	USP1 inh	EPAC1 antag	EPAC2 antagonist	EPAC1 agonist	ALOX12 inh	EPAC2 ag
Cc1cc(C(C)(C)C)ccc1OCC(O)Cn1cnc2sccc2c1=O (centres undefined)	x	x	x	x	-1.4%	x
O=C(Nc1nnc(C2=COCCO2)o1)c1ccc(F)cc1	-17.9%	-3.2%	3.8%	1.2%	381.1%	3.8%
Cc1ccc(Sc2nc3c(c(=O)[nH]c(=O)n3C)n2Cc2ccccc2)cc1	x	x	x	x	7.4%	x
Cc1nc2ccccc2n1-c1ccccc1	-13.5%	9.0%	13.7%	-2.6%	5.5%	-0.5%
CN(C(=O)COC(=O)c1cc2ccccc2cc1O)c1c(N)n(Cc2ccccc2)c(=O)[nH]c1=O	-3.2%	-17.3%	9.9%	2.6%	u	1.3%
Cc1nnc(N2C(=O)C(O)=C(C(=O)c3ccco3)C2c2ccc(C(C)(C)C)cc2)s1 (centres undefined)	8.1%	-23.2%	-5.3%	-14.7%	7.94µM*	-39.7%
CC1CCCCN1C(=O)COC(=O)c1cnc2ccccc2n1 (centres undefined)	x	x	x	x	-4.6%	x
CCOc1ccc(NC(=O)CN(C)C(=O)c2cc(C3CC3)nn2-c2ccccc2)cc1OCC	-11.5%	-6.7%	-15.1%	31.6µM*	0.1%	-8.0%
C#CCOCCOCCOCCNc1nc(N2CCN(C(=O)Cn3cc(CC(C)O)nn3)CC2)nc(N2CCN(C(=O)[C@H](CCCCN)n3cc(CCC(=O)O)nn3)CC2)n1 (some centres undefined)	-11.1%	1.6%	23.4%	6.7%	15.8µM*	-7.0%
COc1cc2c(cc1OC)-c1cc(NC3CCCCC3)nc(=O)n1CC2	-16.1%	0.0%	-4.2%	12.0%	25.1µM*	6.31µM*
COc1ccccc1NC(=S)NC(=O)/C=C/c1ccco1	-21.1%	-2.5%	5.2%	11.4%	39.8µM*	23.0%
COc1ccc(C2CC(=O)N3CN(c4ccc(C)c(Cl)c4)CSC3=C2C#N)cc1 (centres undefined)	-21.3%	-14.9%	-16.2%	-6.4%	3.98µM*	5.6%
O=C(CNS(=O)(=O)Cc1ccccc1)NCc1ccccc1	0.6%	11.6%	6.9%	-1.0%	17.4%	8.4%
NS(=O)(=O)c1ccc(NC(=S)Nc2ccc(S(=O)(=O)N3CCCC3)cc2)cc1	-16.7%	-3.7%	-9.4%	8.9%	4.6%	6.6%
CC(C)C(NC(=O)C(C)(c1ccccc1)c1ccccc1)c1ccccc1 (centres undefined)	x	x	x	x	7.9%	x
CCc1nnc(NS(=O)(=O)c2ccc(N/C=C(\C=O)c3nc4cc(Cl)ccc4o3)cc2)s1	-22.0%	-7.1%	-25.7%	-1.6%	8.91µM*	-1.4%
O=C(O)Cc1sc(Nc2ccc(Cl)cc2)nc1-c1cccs1	-9.7%	-3.7%	-4.3%	1.2%	14.1µM*	-4.5%
CC(C)(C)c1nnc(NS(=O)(=O)c2cc(Cl)ccc2Cl)s1	-6.7%	-16.8%	-17.1%	2.7%	-2.0%	7.1%
COc1cc(/C=C/C(=O)OCC(=O)NNC(=O)c2cc(Cl)ccc2OC)ccc1O	-16.4%	-8.3%	3.3%	6.1%	5.6%	11.5%
CCc1ccc(OCc2nnc(SCc3cc(=O)c4ccccc4[nH]3)n2CC)cc1	x	x	x	x	-27.4%	x
Cc1ccc(-c2nc3cnccn3c2NCCC(=O)NCc2ccco2)cc1	x	x	x	x	50.1µM*	x
Nc1nccnc1C(=O)NCc1ccccc1OC(F)F	x	x	x	x	-10.0%	x
CCOC(=O)c1sc(N2C(=O)C(O)=C(C(=O)c3ccco3)C2c2ccc([N+](=O)[O-])cc2)nc1C (centres undefined)	u	u	-24.0%	-4.8%	28.2µM*	-6.4%
CCOC(=O)C(=CNNc1cccc(Cl)c1)C(=O)OCC	-0.4%	u	-18.4%	4.1%	12.6µM*	-3.8%
COc1ccc(OCCC(=O)OCC(=O)Nc2ccc(S(=O)(=O)N3CCOCC3)cc2)cc1	0.9%	u	-7.2%	-3.5%	-5.1%	14.3%
SMILES	USP1 inh	EPAC1 antag	EPAC2 antagonist	EPAC1 agonist	ALOX12 inh	EPAC2 ag
S=c1[nH]nc(COc2ccccc2)n1/N=C/c1ccc(Cl)c(Cl)c1	-11.0%	0.1%	2.5%	13.1%	-27.7%	14.5%
CC(=O)Nc1c(S(=O)(=O)c2ccccc2)c2nc3ccccc3nc2n1Cc1ccccc1	-22.4%	-15.5%	-1.2%	-4.9%	0.0%	2.2%
Cc1ccc(S(=O)(=O)NCc2ccc(N3CCCC3)nc2)cc1C	x	x	x	x	-7.4%	x
O=C1c2cc(N3CCOCC3)nc(-c3ccc(F)cc3)c2CN1CC1CC1	x	x	x	x	31.6µM*	x
C[C@@H](NC(=O)C1CC1)c1c(-c2ccc(F)cc2)noc1C(=O)O	x	x	x	x	50.1µM*	x
Oc1cc2c(cc1C(c1ccc(Cl)c(Cl)c1)N1CCCC1)OCO2 (centres undefined)	-38.0%	-13.0%	u	1.8%	4.47µM*	8.4%
CCCCn1c(N)c(N(CC(C)C)C(=O)C2CCN(S(=O)(=O)c3ccc(C)c(C)c3)CC2)c(=O)[nH]c1=O	-4.8%	50.1µM*	28.8%	-10.9%	-23.7%	-6.6%
O=C(COc1ccc([N+](=O)[O-])cc1)NNC(=S)NC(=O)c1ccc(Br)cc1	-4.6%	-18.5%	-1.7%	7.6%	39.8µM*	17.3%
Cc1ccccc1-c1ccc(COc2ccc3c(cnn3CCC(=O)O)c2)cc1	x	x	x	x	44.7µM*	x
COc1cc(C2CC(=O)N3CN(c4ccc(C)cc4)CSC3=C2C#N)cc(Br)c1O (centres undefined)	x	x	x	x	1.26µM*	x
CC(C)(C)c1ccc(/C=N/NC(=S)NCc2ccccc2)cc1	2.8%	-7.9%	-0.9%	17.4%	44.7µM*	4.8%
O=C(O)c1ccc(/C=N/Nc2cccc(C(F)(F)F)c2)cc1	-5.6%	-0.1%	u	-12.0%	44.7µM*	-10.3%
O/N=C/c1ccc(OCc2ccc(Br)cc2)cc1	x	x	x	x	0.9%	x
CC(C)(C)CNC(=O)c1cccc2c1C(=O)c1ccc(-c3cc4ccccc4o3)cc1S2(=O)=O	16.9%	u	-17.5%	-5.6%	-3.5%	100µM*
Cc1ncsc1CN1C[C@@H](NC(=O)c2cccnc2)C[C@H]1CO	x	x	x	x	14.1µM*	x
O=C(O)c1ccc(-c2ccc(/C=c3/sc4nc5ccccc5n4c3=O)o2)cc1Cl	28.2µM*	31.4%	-0.4%	23.2%	-45.7%	-54.0%
CC(=O)Nc1ccc(-n2c(=O)c3ccccc3c3ccccc3c2=O)cc1	-1.6%	-17.3%	-13.2%	7.6%	-12.9%	14.6%
COc1ccccc1CNC(=O)c1cccc(N(C)C)c1	-20.4%	14.9%	23.9%	-0.8%	1.78µM*	16.4%
CC(C)[C@H](NC(=O)C12CC3CC(CC(C3)C1)C2)C(=O)O	x	x	x	x	56.2µM*	x
COc1cc(-c2nc3ccc(C)cn3c2Nc2ccc3c(c2)OCCO3)ccc1O	-19.2%	-13.8%	-9.7%	5.4%	-29.7%	7.0%
O=c1cc(-c2ccccc2Cl)oc2c(NS(=O)(=O)c3cc(Cl)cc(Cl)c3O)ccc(O)c12	25.1µM*	35.5µM*	28.2µM*	1.3%	x	0.4%
CC(NC(=O)c1ccc2cc[nH]c2c1)c1ccccc1Br (centres undefined)	x	x	x	x	-5.4%	x
CC(C)Oc1ccc(CNC(=S)Nc2ccccc2)cc1Cl	-24.9%	-11.3%	-13.7%	9.9%	u	6.7%
O=c1cc(CSc2ccc(Cl)cc2)[nH]c2[nH]n(-c3ccccc3)c(=O)c12	-22.2%	u	-24.6%	1.6%	39.8µM*	0.4%
Nc1cc(N)nc(SCc2ccc(C(F)(F)F)cc2)n1	x	x	x	x	-29.6%	x
O=C(CSc1ccc2c(c1)OCCCO2)NC(c1ccccc1)c1ccccc1	x	x	x	x	17.7%	x
